Only some compounds are listed: those with a hit (about 1.6% of all), similar ones and a draw of the others.
CASP6 VEID inh: blocks human caspase-6 cleavage activity. P55212. purified caspase-6, Z-VEID-R110 cleavage fluorescence. inhibition, % at 12.5 µM. 0.53% of 350,000 active. AID 686996;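 active means mean inhibition across replicates at least about 35%, with every replicate also reaching that limit, limit read from the data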;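 further: 0% = median of neutral control wells and 100% = no fluorescence left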
UBC9 SUMO inh: SUMOylation inhibition. inhibition, % at 35 µM. HTRF SUMOylation assay, SAE1/SAE2 + UBC9, in vitro. AID 2006. 0.36% of 290,000 active; in the data active means inhibition above about 50%, passing the limit was not always enough
NSD2 inh: blocks human histone methyltransferase NSD2 | O96028 | NSD2 peptide methylation, AlphaScreen, 120 min | inhibition, % at 12.5 µM | 0.54% of 310,000 active; in the data active means inhibition above about 50%
Target sequence (O96028 whole entry, looked up): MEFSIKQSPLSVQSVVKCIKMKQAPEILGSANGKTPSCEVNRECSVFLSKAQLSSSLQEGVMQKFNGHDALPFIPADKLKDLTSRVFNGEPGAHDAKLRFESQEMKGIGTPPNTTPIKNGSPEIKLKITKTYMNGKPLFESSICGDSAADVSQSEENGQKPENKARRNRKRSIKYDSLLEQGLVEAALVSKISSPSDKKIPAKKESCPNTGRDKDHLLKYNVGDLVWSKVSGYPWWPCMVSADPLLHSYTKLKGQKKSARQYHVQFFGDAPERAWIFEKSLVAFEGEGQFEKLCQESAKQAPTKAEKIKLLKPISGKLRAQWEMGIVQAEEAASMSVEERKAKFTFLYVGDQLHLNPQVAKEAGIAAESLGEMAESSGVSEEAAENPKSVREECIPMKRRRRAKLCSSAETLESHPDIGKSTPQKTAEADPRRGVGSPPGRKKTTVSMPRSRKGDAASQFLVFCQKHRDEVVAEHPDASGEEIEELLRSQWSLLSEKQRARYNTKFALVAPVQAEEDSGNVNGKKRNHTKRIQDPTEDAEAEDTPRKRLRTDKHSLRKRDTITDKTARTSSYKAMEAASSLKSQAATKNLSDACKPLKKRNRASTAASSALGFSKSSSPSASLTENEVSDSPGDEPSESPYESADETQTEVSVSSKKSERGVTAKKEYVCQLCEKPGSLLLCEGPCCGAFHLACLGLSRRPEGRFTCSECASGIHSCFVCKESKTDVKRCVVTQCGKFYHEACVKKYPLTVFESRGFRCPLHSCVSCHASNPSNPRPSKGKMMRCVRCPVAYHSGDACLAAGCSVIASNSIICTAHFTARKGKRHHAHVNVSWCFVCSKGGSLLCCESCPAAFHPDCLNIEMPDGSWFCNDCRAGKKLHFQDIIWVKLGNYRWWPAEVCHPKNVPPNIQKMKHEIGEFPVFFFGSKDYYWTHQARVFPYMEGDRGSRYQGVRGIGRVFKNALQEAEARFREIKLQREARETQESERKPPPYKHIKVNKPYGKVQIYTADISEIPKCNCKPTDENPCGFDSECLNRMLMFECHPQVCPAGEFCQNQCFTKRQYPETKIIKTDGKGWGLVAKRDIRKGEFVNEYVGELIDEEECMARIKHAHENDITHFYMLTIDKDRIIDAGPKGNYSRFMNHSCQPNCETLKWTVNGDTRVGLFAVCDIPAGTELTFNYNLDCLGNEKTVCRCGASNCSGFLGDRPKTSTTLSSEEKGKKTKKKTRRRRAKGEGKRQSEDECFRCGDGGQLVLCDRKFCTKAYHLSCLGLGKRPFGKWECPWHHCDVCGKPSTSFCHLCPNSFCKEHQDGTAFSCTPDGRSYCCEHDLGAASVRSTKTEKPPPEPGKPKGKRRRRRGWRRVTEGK
SIRT5 block: blocks human SIRT5 desuccinylation of peptide; 1.1% of 330,000 active; Q9NXA8; AID 652115; inhibition, % at 15 µM; Purified SirT5, succinyl-peptide AMC, trypsin-coupled fluorescence; in the data active means inhibition above about 15%
An asterisk follows results filed as active; . = no result shown; ! = repeats disagree.

SMILES	CASP6 VEID inh	UBC9 SUMO inh	NSD2 inh	SIRT5 block
CCOC(=O)c1c(CS(=O)(=O)c2ccccc2)n(C)c2cc(Br)c(O)c(CN(C)C)c12	-0.6	4.8	0.5	.
CN1CCN(NC(=O)NC2CCCCC2)CC1	40.6*	4.3	1.1	2.7
C[C@H]1CN([C@@H](C)CO)C(=O)Cc2cc(NC(=O)Cc3ccccc3)ccc2O[C@H]1CN(C)CC1CC1	-1.8	.	.	-2.7
COc1ccc(CC(=O)NCC2CCCN(Cc3ccc(OC(F)(F)F)cc3)C2)cc1 (configuration not stated)	0.2	-9.1	-0.8	21.5*
CN(C(=O)CCc1nnc(CCCCc2ccccc2)o1)C1CC(C)(C)NC(C)(C)C1	2.1	7.0	1.0	26.9*
C/C(=N/NC(=O)c1cc(O)c(O)c(O)c1)c1ccc([N+](=O)[O-])cc1	74.3*	-15.1	16.5	3.0
COc1ccccc1NC(C)=O	.	14.4	4.4	.
C[C@@H]1CN([C@H](C)CO)C(=O)c2cccc(NC(=O)Nc3ccc(F)cc3)c2O[C@H]1CN(C)C(=O)Nc1ccccc1	-1.3	.	.	-4.5
COc1ccc(CNC(=O)N2CCN(c3ccccc3)CC2)cc1	-0.7	6.9	37.5	15.7*
C[C@@H](O)C#Cc1ccc2c(c1)O[C@H](CN(C)Cc1ccc(-c3ccccc3)cc1)[C@@H](C)CN([C@@H](C)CO)S2(=O)=O	0.5	.	.	26.6*
Cc1noc(C)c1S(=O)(=O)Nc1ccc2c(c1)C(=O)N([C@H](C)CO)C[C@H](C)[C@@H](CN(C)Cc1ccc(C(F)(F)F)cc1)OCCCC[C@@H](C)O2	-0.4	.	.	12.8
C[C@H](CO)N1C[C@H](C)[C@@H](CN(C)C(=O)Nc2ccc3c(c2)OCO3)Oc2ccc(NC(=O)c3ccncc3)cc2C1=O	0.3	.	.	-1.9
CCCN(C)C[C@H]1Oc2cc(C#CCC3CCCC3)ccc2S(=O)(=O)N([C@H](C)CO)C[C@@H]1C	-2.6	.	.	19.3*
COc1ccc(S(=O)(=O)N(C)C[C@@H]2Oc3cc(C#CC4CC4)ccc3S(=O)(=O)N([C@H](C)CO)C[C@H]2C)cc1	1.6	.	.	15.1*
CNc1nc(Cl)nc2ncn(C)c12	-1.1	.	1.8	15.8*
C[C@@H]1CN([C@H](C)CO)C(=O)c2cc(NS(=O)(=O)c3ccc(Cl)cc3)ccc2O[C@@H]1CN(C)Cc1ccc(-c2ccccc2)cc1	-3.7	.	.	29.9*
CCOC(=O)c1c(-c2ccccc2)csc1/N=C/C1C(=O)CC(C)(C)CC1=O	.	.	-3.9	.
C[C@H](CO)N1C[C@H](C)[C@@H](CN(C)Cc2ccc(-c3ccccc3)cc2)Oc2c(NS(=O)(=O)c3ccccc3)cccc2C1=O	-1.0	.	.	15.6*!
COc1ccc(-c2ccc([C@H]3[C@@H](CO)N4C(=O)CNC[C@H]34)cc2)cc1	-0.8	.	.	-0.5
COc1cccc(NC(=O)C[C@H]2CC[C@H]3[C@H](COc4ccc(NC(=O)C5CCCCC5)cc4C(=O)N3C)O2)c1	2.7	.	.	5.4
Cc1ccc(S(=O)(=O)Nc2ccc3c(c2)C(=O)N([C@@H](C)CO)C[C@H](C)[C@@H](CN(C)C(=O)Nc2ccc(C(F)(F)F)cc2)OCCCC[C@H](C)O3)cc1	1.0	.	.	16.9*
COc1ccc(-n2c(CN3CCN(Cc4ccccc4)CC3)nc3ccc([N+](=O)[O-])cc3c2=O)c(OC)c1	-1.5	8.7	7.8	34.8*
CC(C)CCN1CCN(Cc2cnc(-c3ccccc3)s2)CC1CCO (configuration not stated)	-1.6	-1.0	2.7	-6.1
O=C1Cc2cccc(=O)c(O)c2C(=O)O1	38.4*	.	22.9	4.6
O=C(CC1CC1)N1CC(=O)N2[C@H](CO)[C@@H](c3ccc(-c4cccnc4)cc3)[C@H]2C1	0.6	.	.	-5.1
SMILES	CASP6 VEID inh	UBC9 SUMO inh	NSD2 inh	SIRT5 block
C=CCC[C@@H](CCCCC)OC(=O)/C=C/[C@H](O)[C@@H](O)C[C@H](O)CC=C	2.2	.	.	16.2*
C=C(C)C(=O)Nc1cccc(C2=NOC3(C2)C[C@@H](C(N)=O)N(C(=O)/C(C)=C/C)C3)c1 (some centres not stated)	62.5*	9.4	.	1.9
O=C(O)c1cc(-c2ccc(/C=C3\NC(=O)N(c4ccc(Cl)cc4)C3=O)o2)ccc1Cl	39.5*	43.1	32.8	19.9*
COc1cc(NS(=O)(=O)c2ccc(C)cc2)c2ncccc2c1	.	-93.2	.	.
NCC[C@@H]1CC[C@H](NC(=O)Nc2ccc(F)cc2)[C@@H](CO)O1	1.6	.	.	-1.0
CC1Cc2ccccc2N1CC(=O)Nc1ccc(Cl)c(S(=O)(=O)N(C)C)c1 (configuration not stated)	.	10.7	0.1	16.4*
COc1ccc(OC)c(N(CC(=O)Nc2ccccc2)S(C)(=O)=O)c1	36.6*	6.9	-2.2	-3.6
CC(=O)OCC1=C(C(=O)O)N2C(=O)C(NC(=O)c3ccc(COc4ccc(Cl)cc4)o3)C2SC1 (configuration not stated)	59.8*	1.9	9.4	-2.6
COc1ccc(-c2cnc3c(c2)C(=O)N([C@H](C)CO)C[C@H](C)[C@@H](CN(C)Cc2ccc(C(=O)O)cc2)O3)cc1	-0.9	.	.	-2.1
Nc1ccc2oc(-c3cccs3)nc2c1	.	56.0*	-10.1	.
C[C@H](CO)N1C[C@H](C)[C@@H](CN(C)S(=O)(=O)c2ccccc2)OCCCC[C@H](C)Oc2ccc(NS(=O)(=O)c3ccccc3)cc2C1=O	0.5	.	.	6.3
CCOc1cc2c(C#N)c(N3CCNCC3)nc(N)c2c(N)n1	.	87.1*	4.6	.
CCCC#Cc1cnc2c(c1)C(=O)N([C@H](C)CO)C[C@H](C)[C@H](CN(C)C(=O)Nc1ccccc1OC)O2	0.2	.	.	1.2
Cc1ccc(S(=O)(=O)Nc2ccc3c(c2)C(=O)N([C@H](C)CO)C[C@H](C)[C@H](CN(C)Cc2ccc(C(=O)O)cc2)OCCCC[C@H](C)O3)cc1	0.3	.	.	-1.9
CN(C)CC(=O)Nc1ccc2c(c1)[C@H]1C[C@H](CC(=O)N3CCc4ccccc4C3)O[C@@H](CO)[C@H]1O2	-1.0	.	.	-1.4
CC(C)CC#Cc1ccc2c(c1)O[C@H](CN(C)C(=O)NC1CCCC1)[C@H](C)CN([C@H](C)CO)S2(=O)=O	3.1	.	.	12.9*
C[C@@H]1CN([C@H](C)CO)C(=O)c2cc(NS(=O)(=O)c3ccc(F)cc3)ccc2O[C@@H](C)CCCCO[C@@H]1CN(C)C(=O)CCC(F)(F)F	4.2	.	.	3.8
CN1CCN(C(=O)C[C@H]2C=C[C@@H](NC(=O)Cc3ccccn3)[C@H](CO)O2)CC1	-1.3	.	.	-1.4
Cc1ccccc1NC(=O)c1ccc(Cl)c(NC(=O)c2ccco2)c1	.	.	1.1	.
O=[N+]([O-])c1cc(/C=N\Nc2nccs2)ccc1O	.	69.6*	.	.
COc1cc(C(=O)NCCN2CCCC2)cc(OC)c1OC	.	-14.5	0.8	.
COc1ccc(-c2ccc([C@@H]3[C@H]4CN(C(=O)Cc5ccccn5)CC(=O)N4[C@H]3CO)cc2)cc1	.	.	.	27.7*

Screens as filed in PubChem.
